Experimental data published in PubChem BioAssay AID1159580 (chemical genetic matrix, 2015).
“And” between values parts separate entries of the source, which are not always exact repeats. Equal entries are not always repeated. The campaign covered roughly 5,500 compounds. About 2,000 (36%) were called active. Inconclusive results (about 18%) are left out. No stated cut-off is given here; in the data, active means normalized growth mostly below about 0.91 (no sharp cut-off); inconclusive means no clear call, values can overlap the other calls; inactive means mostly above about 0.92. The list shows a part of the results.

Test: chemical genetic growth profiling, strain panel (AID 1159580);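 further: tested at 20 µM; growth read once vehicle control cultures reached saturation at 30 °C; 1 = growth at the plate median or of vehicle wells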
Details: S. cerevisiae deletion strains, growth OD

Measured: normalized growth

C=CCSCC1Nc2cc(Cl)c(S(N)(=O)=O)cc2S(=O)(=O)N1 (configuration not stated)
inactive: locus YAL013W, strain DEP1, stronger effect = lower value 1.01 | locus YAL021C, strain ccr4, stronger effect = lower value 0.994 | locus YAL026C, strain drs2, stronger effect = lower value 1.01 | locus YAL030W, strain snc1, stronger effect = lower value 1 | locus YBL061C, strain skt5, stronger effect = lower value 1 | locus YBR009C, strain hhf1, stronger effect = lower value 0.995 | locus YBR021W, strain FUR4, stronger effect = lower value 0.991 | locus YBR023C, strain chs3, stronger effect = lower value 1 | locus YBR171W, strain sec66, stronger effect = lower value 1.01 | locus YBR229C, strain ROT2, stronger effect = lower value 1.01 | locus YBR231C, strain swc5, stronger effect = lower value 0.985 | locus YBR279W, strain paf1, stronger effect = lower value 1 | locus YCL011C, strain gbp2, stronger effect = lower value 1 | locus YCL016C, strain dcc1, stronger effect = lower value 0.993 | locus YCL029C, strain bik1, stronger effect = lower value 1.02 | locus YCL061C, strain MRC1, stronger effect = lower value 1 | locus YCL069W, strain vba3, stronger effect = lower value 0.999 | locus YCR088W, strain abp1, stronger effect = lower value 1 | locus YDL005C, strain med2, stronger effect = lower value 0.997 | locus YDL035C, strain GPR1, stronger effect = lower value 1.01 | locus YDL040C, strain nat1, stronger effect = lower value 1 | locus YDL074C, strain BRE1, stronger effect = lower value 1.01 | locus YDL101C, strain DUN1, stronger effect = lower value 1.01 | locus YDL134C, strain PPH21, stronger effect = lower value 1.01 | locus YDL185W, strain tfp1, stronger effect = lower value 1.02 | locus YDL192W, strain arf1, stronger effect = lower value 1.02 | locus YDR001C, strain nth1, stronger effect = lower value 1 | locus YDR069C, strain doa4, stronger effect = lower value 0.997 | locus YDR101C, strain arx1, stronger effect = lower value 1.01 | locus YDR137W, strain rgp1, stronger effect = lower value 1 | locus YDR150W, strain NUM1, stronger effect = lower value 1.01 | locus YDR159W, strain sac3, stronger effect = lower value 0.981 | locus YDR162C, strain NBP2, stronger effect = lower value 1.02 | locus YDR195W, strain ref2 1 | locus YDR297W, strain sur2, stronger effect = lower value 1 | locus YDR318W, strain mcm21, stronger effect = lower value 1.02 | locus YDR334W, strain swr1, stronger effect = lower value 1 | locus YDR335W, strain msn5, stronger effect = lower value 1.01 | locus YDR388W, stronger effect = lower value 1.02 | locus YDR392W, strain spt3, stronger effect = lower value 0.939 | locus YDR502C, strain sam2, stronger effect = lower value 1.03 | locus YEL003W, strain gim4, stronger effect = lower value 1 | locus YEL037C, strain rad23, stronger effect = lower value 1 | locus YEL061C, strain CIN8 (second series), stronger effect = lower value 0.997 | locus YEL061C, strain CIN8, stronger effect = lower value 1 | locus YER015W, strain faa2, stronger effect = lower value 1 | locus YER016W, strain bim1, stronger effect = lower value 1 | locus YER110C, stronger effect = lower value 1.03 | locus YER111C, strain swi4, stronger effect = lower value 1 | locus YER155C, strain BEM2 (second series), stronger effect = lower value 1 | locus YER155C, strain BEM2, stronger effect = lower value 1 | locus YER167W, strain BCK2, stronger effect = lower value 1 | locus YFR010W, strain ubp6, stronger effect = lower value 1.01 | locus YGL078C, strain dbp3, stronger effect = lower value 1.03 | locus YGL086W, strain mad1, stronger effect = lower value 1.01 | locus YGL167C, strain pmr1, stronger effect = lower value 1 | locus YGL173C, strain kem1, stronger effect = lower value 1 | locus YGL227W, strain vid30, stronger effect = lower value 0.99 | locus YGL240W, strain doc1, stronger effect = lower value 0.992 | locus YGL248W, strain PDE1, stronger effect = lower value 1.01 | locus YGL253W, strain hxk2, stronger effect = lower value 0.992 | locus YGR078C, strain PAC10, stronger effect = lower value 1 | locus YGR135W, strain pre9, stronger effect = lower value 1.01 | locus YGR229C, strain SMI1, stronger effect = lower value 1.01 | locus YGR252W, strain gcn5, stronger effect = lower value 1.06 | locus YHR013C, strain ard1, stronger effect = lower value 0.988 | locus YHR027C, strain rpn1, stronger effect = lower value 1.01 | locus YHR030C, strain SLT2, stronger effect = lower value 1 and 1.06 | locus YHR079C, strain IRE1 (second series), stronger effect = lower value 1.02 | locus YHR079C, strain IRE1, stronger effect = lower value 1.06 | locus YHR094C, strain hxt1, stronger effect = lower value 1.02 | locus YHR129C, strain ARP1, stronger effect = lower value 1.02 | locus YHR142W, strain chs7, stronger effect = lower value 0.988 | locus YHR200W, strain rpn10, stronger effect = lower value 1.03 | locus YIL066C, strain RNR3, stronger effect = lower value 1 | locus YIL073C, strain SPO22, stronger effect = lower value 1.08 | locus YIL125W, strain kgd1, stronger effect = lower value 1.02 | locus YIR030C, strain dcg1, stronger effect = lower value 1.03 | locus YJL092W, strain hpr5, stronger effect = lower value 0.995 | locus YJL095W, strain BCK1 (second series), stronger effect = lower value 0.994 | locus YJL095W, strain BCK1, stronger effect = lower value 1 and 1.06 | locus YJL115W, strain asf1, stronger effect = lower value 1 | locus YJL129C, strain trk1, stronger effect = lower value 0.989 | locus YJL134W, strain LCB3, stronger effect = lower value 1.01 | locus YJL154C, strain vps35, stronger effect = lower value 0.999 | locus YJL164C, strain tpk1, stronger effect = lower value 1.01 | locus YJL166W, strain qcr8, stronger effect = lower value 0.998 | locus YJL168C, strain set2, stronger effect = lower value 1.03 | locus YJL187C, strain SWE1 (second series), stronger effect = lower value 1.01 | locus YJL187C, strain SWE1, stronger effect = lower value 1 | locus YJR043C, strain POL32, stronger effect = lower value 1 | locus YJR066W, strain TOR1, stronger effect = lower value 0.991
